# Measured values taken from PubChem BioAssay (NCATS).
# Several values for one entry are separate records, joined by “and”; a condition that tells them apart may be missing. Equal entries are not always repeated. Inconclusive results are not listed. A call without a number means that no potency is given here. Activity calls are given as the source filed them. The call rests on the fitted dose curve; in most records, active means well fitted curve in the direction sought with a large enough effect; inconclusive means small, poorly fitted or top-dose-only effect, or another doubt; inactive means no such curve, though single readings can be large; an effect the other way counts as inactive or inconclusive.
# Legend:
# [1] = target: Single-stranded DNA cytosine deaminase (Homo sapiens) (UniProt Q9GZX7); assay: Validation qHTS assay for inhibitors of Activation Induced Cytidine Deaminase (AID): AID signal (AID 1347429)
# Outline: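 FRET deamination assay: 1 uM AID (4/3x stock) with UDG, compound up to 114 uM, then 250 nM DJC20/DJC23 substrate (4x stock) for 4 hr at room temperature. NaOH added, 30 min; fluorescence read 540/590 nm.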
# [2] = Primary qHTS for inhibitors of La Crosse Virus (LACV) - induced cell death in SH-SY5Y cells (AID 1508616); further: potency means the concentration at half of the fitted maximal effect
# Outline: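 SH-SY5Y cells (6000/well) plated 24 h, then given compounds by pin transfer and LACV at 0.01 MOI for 6 days at 37C. Viability measured by ATPLite luminescence, normalized to infected DMSO and uninfected DMSO.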
# [3] = Counterscreen qHTS for small molecule stabilizers of the endoplasmic reticulum resident proteome: GLuc-NoTag assay (AID 1508627); further: potency means the concentration at half of the fitted maximal effect
# Outline: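 SH-SY5Y cells stably expressing constitutively secreted GLuc (no SERCaMP tag) were pre-incubated 5 h, treated with compound for 19 h, then 100 nM thapsigargin for 4 h at 37C; medium GLuc read by coelenterazine luminescence.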
# Papain (Carica papaya) = Papain (Carica papaya) (UniProt P00784); assay: Primary qHTS assay for inhibitors of the protease papain (AID 1645873);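 further: papain turnover of Z-FR-AMC read as the AMC fluorescence gain over 10 min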; further: potency means the concentration at half of the fitted maximal effect
# [4] = Primary qHTS for small molecule stabilizers of the endoplasmic reticulum resident proteome: Secreted ER Calcium Modulated Protein (SERCaMP) assay (AID 1508630)
# Outline: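 GLuc-SERCaMP-expressing SH-SY5Y cells, pretreated 16 h with compound, are challenged with thapsigargin to empty ER calcium stores; after 4 h, coelenterazine is added directly to the medium and luminescence is imaged.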
# [5] = target: Calcium and integrin-binding protein 1 (Homo sapiens) (UniProt Q99828); assay: Validation qHTS for Identification of Calcium Integrin Binding protein 1 (CIB1) Competitor (AID 1508618)
# Outline: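 CIB1-GST (1 uM final) in 5 mM HEPES pH 7.4, 125 mM NaCl, 5 mM CaCl2, 0.01% Tween20 was preincubated 15 min at room temperature with compound (up to 114 uM), then FITC-alphaIIb peptide (100 nM) added for 15 min; fluorescence polarization read.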
# [6] = Confirmatory qHTS for small molecule stabilizers of the endoplasmic reticulum resident proteome: Secreted ER Calcium Modulated Protein (SERCaMP) assay (AID 1508628); further: potency means the concentration at half of the fitted maximal effect; nearly all actives have a fitted effect of over 40% in size
# Outline: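 SH-SY5Y cells stably expressing GLuc-SERCaMP, treated 16 h with compound (primary 1.53, 7.67, 38.3 uM; confirmation 11 concentrations, up to 76.6 uM), then 100 nM thapsigargin for 4 h. Secreted Gaussia luciferase in medium read by coelenterazine luminescence.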
# [7] = Cell Viability qHTS for small molecule stabilizers of the endoplasmic reticulum resident proteome (AID 1508629); conditions: cell viability counter-screen, 100 nM thapsigargin for final 4 h;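 further: potency means the concentration at half of the fitted maximal effect; compound exposure about 46 h in total before the viability read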
# Sequence of Papain (Carica papaya) (P00784 whole entry, looked up): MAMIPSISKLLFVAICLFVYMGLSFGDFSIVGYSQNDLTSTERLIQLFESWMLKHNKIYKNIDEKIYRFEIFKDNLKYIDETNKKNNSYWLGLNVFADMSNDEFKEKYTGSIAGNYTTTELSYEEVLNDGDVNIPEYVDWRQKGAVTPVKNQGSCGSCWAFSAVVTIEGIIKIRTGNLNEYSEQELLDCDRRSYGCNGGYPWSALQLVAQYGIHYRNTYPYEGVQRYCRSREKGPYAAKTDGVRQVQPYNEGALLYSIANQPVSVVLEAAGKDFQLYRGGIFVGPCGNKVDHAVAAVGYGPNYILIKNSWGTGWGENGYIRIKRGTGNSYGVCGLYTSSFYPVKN
# Sequence of Single-stranded DNA cytosine deaminase (Homo sapiens) (Q9GZX7 whole entry, looked up): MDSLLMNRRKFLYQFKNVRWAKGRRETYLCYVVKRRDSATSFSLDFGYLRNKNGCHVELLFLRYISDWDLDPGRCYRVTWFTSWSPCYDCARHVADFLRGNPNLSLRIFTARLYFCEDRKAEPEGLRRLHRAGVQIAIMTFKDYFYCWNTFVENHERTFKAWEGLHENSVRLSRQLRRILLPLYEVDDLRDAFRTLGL
# Sequence of Calcium and integrin-binding protein 1 (Homo sapiens) (Q99828 whole entry, looked up): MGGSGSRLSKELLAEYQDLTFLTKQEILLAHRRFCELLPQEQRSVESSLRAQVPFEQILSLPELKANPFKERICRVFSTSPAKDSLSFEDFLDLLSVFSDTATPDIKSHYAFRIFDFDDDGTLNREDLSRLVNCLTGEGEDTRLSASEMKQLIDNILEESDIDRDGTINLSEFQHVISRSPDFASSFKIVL
SMILES,Potency [1],Potency [2],Potency [3],Potency (Papain (Carica papaya)),Potency [4],Potency [5],Potency [6],Potency [7]
N#C/C(=C\c1ccc(O)c(O)c1)C(=O)NCCCNC(=O)/C(C#N)=C/c1ccc(O)c(O)c1,inactive,inactive,20 µM (active),22.4 µM (active),,,,
C#CCn1c(=O)c2c(ncn2C)n(C)c1=O,inactive,inactive,,inactive,inactive,,,
CNc1ncnc2c1ncn2[C@H]1C[C@H](OP(=O)(O)O)[C@@H](COP(=O)(O)O)O1,inactive,inactive,,inactive,,inactive,,
CCCCCCCC/C=C\CCCCCCCC(=O)NCCc1ccc(O)c(O)c1,inactive,2.82 µM (active),inactive,inactive,,,5.01 µM (active),3.98 µM (active) and 7.08 µM (active)
COc1cc2c(CCNC(C)=O)c[nH]c2cc1O,inactive,inactive,,inactive,,inactive,,
COC(=O)C(C)(N)Cc1ccc(O)cc1 (stereo not given),inactive,inactive,,inactive,,inactive,,
C=C1C[C@@]23CC[C@H]4[C@@](C)(CCC[C@@]4(C)C(=O)OC4OC(CO)C(O)C(O)C4O)[C@@H]2CC[C@]1(OC1OC(CO)C(O)C(O)C1OC1OC(CO)C(O)C(O)C1O)C3 (stereo not given in full),inactive,inactive,,inactive,,inactive,,
OC[C@H]1NC[C@@H](O)[C@@H]1O,inactive,inactive,,inactive,,inactive,,
Brc1c(Br)c(Br)c2[nH]cnc2c1Br,inactive,inactive,,inactive,,inactive,,
O=C1NC(=O)c2cc(Nc3ccccc3)c(Nc3ccccc3)cc21,inactive,inactive,,inactive,,inactive,,
CC(=O)C(C)=O,inactive,inactive,,inactive,,inactive,,
C/C(=C\c1ccc(C(=O)O)cc1)c1ccc2c(c1)C(C)(C)CCC2(C)C,inactive,inactive,,,inactive,,,
Nc1ccc(N2C(=O)c3ccccc3C2=O)c(Cl)c1,inactive,inactive,,inactive,,inactive,,
CC(=O)O[C@H]1CC2(C)[C@@H](C[C@@H](O)[C@H]3[C@@]4(C)CC[C@@H](O)[C@@H](C)[C@@H]4CC[C@@]32C)C1=C(CCC=C(C)C)C(=O)O (stereo not given in full),inactive,inactive,,inactive,,inactive,,
Cc1nc(N=Nc2ccc(C(=O)O)cc2)c(COP(=O)(O)O)c(C=O)c1O,inactive,inactive,,inactive,inactive,,,
NCCC1CCCC(CCN)N1 (stereo not given),inactive,inactive,,inactive,,inactive,,
